Compounds with a hit are over-represented: about 19% of the library has one in this group of screens.
Giardia kill – Small Molecules that selectively kill Giardia lamblia: qHTS; activity change, % at 7.66 µM, hits read low; 340,000 compounds, 0.15% hits; Giardia lamblia trophozoite viability; in the data active = activity change below about -80%; inconclusive = between about -30% and that limit;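 also: parasites exposed to compound for two days anaerobically before the ATP read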
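Luminescent ATP signal served as the viability read-out, measured 15-30 min after adding ATP detection reagent to trophozoites that had been incubated with compounds for 48 hrs at 37 deg C anaerobically at 100 cells/well.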
TDP1 cell noCPT – qHTS for Inhibitors of human tyrosyl-DNA phosphodiesterase 1 (TDP1): qHTS in cells in absence of CPT; DT40 Tdp1-/- hTDP1 cells, no CPT, ATP luminescence, 48 h; Potency, µM (highest dose often 46.2 µM), most hits filed as inhibitors; 420,000 compounds, 15% hits; also: nearly all actives have a fitted effect of over 55% in size
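A cellular qHTS used chicken DT40 cells lacking endogenous Tdp1 but carrying stably transfected human TDP1. Compounds were applied without camptothecin, and cell growth kinetics were judged by ATP-dependent luminescence after ≥48 hr.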
IL1B secr inh – qHTS for Inhibitors of Inflammasome Signaling: IL-1-beta AlphaLISA Primary Screen. THP-1 LPS/ATP IL-1B secretion, AlphaLISA, 16 h; hits give low values. activity change, % at 57.5 µM. 360,000 compounds, 4.7% hits; in the data active = activity change below about -50%; inconclusive = mostly about -30% to -49%
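Secreted IL-1B measured by AlphaLISA bead assay after 16 h compound exposure of THP-1 cells; compounds (final up to 57.5 uM) added 1 h before LPS (250 ng/mL) and ATP (1.25 mM) stimulation; lower signal means less secretion.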
TDP1 cell CPT – qHTS for Inhibitors of human tyrosyl-DNA phosphodiesterase 1 (TDP1): qHTS in cells in presence of CPT | 420,000 compounds, 12% hits | AID 686979, 2013 | chicken DT40 Tdp1-/-;hTDP1 cells + 20 nM CPT, ATP luminescence, 48 h | Potency, µM (series often up to 46.2 µM), actives largely listed as inhibitors; also: nearly all actives have a fitted effect of over 55% in size
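Cell growth measured by CellTiter-Glo luminescence after a minimum 48 h, 37 C compound exposure with 20 nM CPT in Tdp1-knockout DT40 cells stably expressing hTDP1, seeded 400/well; qHTS titration format.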
TDP1 inh – qHTS Assay for Inhibitors of Tyrosyl-DNA Phosphodiesterase (TDP1); Potency, µM (highest dose often 130 µM), actives largely listed as inhibitors; Tyrosyl-DNA phosphodiesterase 1 (Homo sapiens), Q9NUW8; AID 485290, 2010; 350,000 compounds, 0.28% hits; recombinant TDP1, AlphaScreen DNA substrate cleavage; also: nearly all actives have a fitted effect of over 40% in size
Target sequence (Q9NUW8 whole entry, looked up): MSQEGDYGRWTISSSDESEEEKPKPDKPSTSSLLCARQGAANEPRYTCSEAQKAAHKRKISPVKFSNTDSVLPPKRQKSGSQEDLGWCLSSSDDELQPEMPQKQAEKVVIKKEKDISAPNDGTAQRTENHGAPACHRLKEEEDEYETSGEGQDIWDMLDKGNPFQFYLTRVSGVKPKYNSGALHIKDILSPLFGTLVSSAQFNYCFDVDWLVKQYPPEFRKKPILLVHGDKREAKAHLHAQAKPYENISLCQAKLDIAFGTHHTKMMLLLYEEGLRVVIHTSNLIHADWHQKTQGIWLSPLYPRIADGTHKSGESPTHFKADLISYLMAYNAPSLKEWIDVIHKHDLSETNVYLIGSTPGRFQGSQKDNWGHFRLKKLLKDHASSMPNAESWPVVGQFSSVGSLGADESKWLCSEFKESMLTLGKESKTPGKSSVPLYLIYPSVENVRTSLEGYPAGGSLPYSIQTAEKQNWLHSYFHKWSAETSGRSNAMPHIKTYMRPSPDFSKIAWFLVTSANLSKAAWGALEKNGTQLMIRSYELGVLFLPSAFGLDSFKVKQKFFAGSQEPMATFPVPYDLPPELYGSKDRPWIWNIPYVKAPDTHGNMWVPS
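Here, a 5' biotin and 3' phosphotyrosine-FITC DNA oligonucleotide reports Tdp1 activity: intact substrate bridges AlphaScreen beads, while cleavage leaves a 3' phosphate and drops signal. All incubations at room temperature.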
ELG1 DNA repair – qHTS screen for small molecules that inhibit ELG1-dependent DNA repair in human embryonic kidney (HEK293T) cells expressing luciferase-tagged ELG1; HEK293T ELG1-luciferase reporter, luminescence, 16 h; DNA damage induced by 5-fluorouridine; Potency, µM (highest dose often 46.1 µM), actives largely listed as inhibitors; 330,000 compounds, 2.3% hits; also: nearly all actives have a fitted effect of over 55% in size
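In this reporter screen, reduction of luminescence relative to DMSO vehicle indicated activity. Compounds and 5-fluorouridine were added together to 2,000 cells per well, incubated for 16 hr at 37 °C, then developed with ONE-Glo.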
A number is an active result; – = inactive; ? = inconclusive; · = not tested or not shown; [ ] = dose if it differs, or a comment. Unless noted, calls follow the shape of the dose curve; as a rule, active = well fitted curve in the direction sought with a large enough effect; inconclusive = small, poorly fitted or top-dose-only effect, or another doubt; inactive = no such curve, though single readings can be large; an effect the other way counts as inactive or inconclusive.

SMILES	Giardia kill	TDP1 cell noCPT	IL1B secr inh	TDP1 cell CPT	TDP1 inh	ELG1 DNA repair
Cc1cccc(NC(=O)CSc2nc(-c3cccs3)cc(C(F)(F)F)c2C#N)c1	·	–	·	–	–	·
COc1ccc(C(=O)NCC(c2ccc(N(C)C)cc2)N2CCCC2)cc1 (stereo not drawn)	·	?	·	?	–	·
CN1CC(=O)NC1=N	·	–	·	–	·	·
O=C(Nc1cccc(Cl)c1)Nc1nc(-c2ccc(Cl)cc2)cs1	–	16µM	–	12µM	–	–
Cn1nccc1C(=O)Nc1ccc(OC(=O)c2ccnn2C)cc1	–	–	–	–	–	23µM
CCC(C)NC(=O)c1sc2nc(C)c(C(=O)Nc3ccc(C)cc3C)c(-c3ccc(Cl)cc3)c2c1N (stereo not drawn)	·	?	·	23.1µM	–	·
CCOC(=O)c1[nH]c(C)c(C(=O)Nc2cccc(Cl)c2C)c1C	–	16µM	–	10µM	–	–
O=NN(C(=O)NCc1cccnc1)C1CCCCC1	·	–	–	–	·	·
COc1ccc(OC)c(NC(=O)CCN2CCN(c3ccccc3F)CC2)c1	–	13µM	–	29.1µM	–	?
O=C(COC(=O)c1ccccc1)Nc1ncc([N+](=O)[O-])s1	?	?	–	–	·	–
O=C(/C=C/c1c(Cl)cccc1Cl)N1CCOCC1	–	?	–	–	·	–
C=C1CCN(C(C)C(=O)OCc2ccc(C)cc2)S(=O)(=O)c2ccccc21 (stereo not drawn)	–	·	·	·	–	·
COC1C=CC=C(C)C(=O)NC2=CC(=O)C(N)=C(CC(C)CC(OC)C(O)C(C)C=C(C)C1OC(N)=O)C2=O (stereo not drawn)	–	0.184µM	-91.9	0.164µM	·	·
O=S(=O)(Nc1ccc(Br)cc1)c1ccc2nc(-c3ccccc3)[nH]c2c1	·	?	·	?	–	·
Cc1ccc2c(CN(Cc3ccccc3)Cc3ccccc3)cc(=O)oc2c1	·	?	–	?	·	·
c1ccc(COc2cccc(-c3cc4nc(NCc5ccc6c(c5)OCO6)ccn4n3)c2)cc1	·	?	–	?	·	·
CCc1ccc(N2CC(C(=O)N3CCN(c4ccccn4)CC3)CC2=O)cc1 (stereo not drawn)	–	?	–	?	–	–
O=C(NCCc1ccccc1)c1cc(=O)c2ccccc2o1	–	?	–	–	–	–
CCOc1nc(-c2ccccc2O)nc2ccccc12	–	–	–	–	–	–
Cc1noc(C)c1CC(=O)NCC1Cc2cc(-c3cccc(OC(F)(F)F)c3)ccc2O1 (stereo not drawn)	·	10µM	·	?	·	·
CCC(=O)/C=C1\Sc2ccc(OC)cc2N1CC	–	16µM	–	?	–	?
C/C=C(/C)C(=O)O[C@@H]1c2c(ccc3ccc(=O)oc23)OC(C)(C)[C@@H]1OC(=O)/C(C)=C\C	–	9.2µM	?	16µM	–	–
Cc1ccc(Cn2c(SCC(=O)N(C)C3CCS(=O)(=O)C3)nc3ccccc3c2=O)cc1 (stereo not drawn)	–	?	-54.8	–	–	–
O=C(NCc1ccc(Cl)cc1)C(=O)NCC(c1cccnc1)N1CCN(c2ccc(F)cc2)CC1 (stereo not drawn)	–	8.2µM	–	6.51µM	–	11.6µM
CC(=O)c1ccc(NC(=O)Nc2ccc3c(c2)N(C)C(=O)CS3)cc1	–	?	–	?	–	18µM
SMILES	Giardia kill	TDP1 cell noCPT	IL1B secr inh	TDP1 cell CPT	TDP1 inh	ELG1 DNA repair
O=C(NCc1nc(-c2ccccc2)no1)c1ccc2c(c1)OCO2	–	–	–	–	–	–
COc1ccc(/C=C/C(=O)C2CC2)cc1COc1cccc(C)c1C	–	23.1µM	-62.3	?	·	?
COc1ccc(C(=O)O/N=C(\N)Cc2ccc([N+](=O)[O-])cc2)c(OC)c1	–	1.8µM	–	1.3µM	·	?
Nc1nc(N)c2c(Oc3ccc(F)cc3)cccc2n1	·	1.78µM	·	12.6µM	·	·
O=C(/C=C/c1ccc(OCCCF)cc1)N1CCN(Cc2ccccc2)CC1	–	?	-53	–	·	–
Cc1cc(C)cc(S(=O)(=O)c2cn(C)c3cc(N4CCCC4)c(F)cc3c2=O)c1	·	–	·	–	–	·
CC(C)(C)OC(=O)N1CCC(N2CCN(Cc3ccccc3)C(=O)C2=O)CC1	·	–	·	–	–	·
CCOc1ccc2nc(N3CCC(C(=O)N4CCN(C5CCCCC5)CC4)CC3)sc2c1	–	?	–	8.2µM	–	?
CCc1ccc2c(CN3CCc4cc(OC)c(OC)cc4C3)cc(=O)oc2c1	–	23µM	–	?	–	?
COc1ccc(/C=C2\N=C(SC)N(c3ccccc3OC)C2=O)cc1	–	?	?	?	–	?
CC(C)(C)c1ccc(C(CC(=O)O)NC(=O)Cc2ccc(Cl)cc2)cc1 (stereo not drawn)	–	–	–	–	·	–
CCOC(=O)c1cc(-c2cc3ccccc3o2)nc2c1c(=O)[nH]c(=O)n2CCOC	–	–	–	–	–	–
CC(C)NC(=O)CN1C(=O)c2cccnc2Sc2ccccc21	·	–	·	–	–	·
COc1cc2c(cc1OC)C(c1ccc(Br)cc1)N(C(=O)c1ccccc1C(=O)O)CC2 (stereo not drawn)	–	–	–	–	–	?
CCCCNc1cc(C)nc(NCc2ccccc2)n1	–	5.8µM	-98.2	9.2µM	–	14.6µM
COc1ccc(C(=O)N2CCCC(c3cc(C(=O)NCc4cccnc4)no3)C2)cc1 (stereo not drawn)	·	?	–	?	·	·
O=C(Nc1ccc(OC(F)F)c(Cl)c1)c1cccc(OC(F)F)c1	–	?	-54.5	?	·	?
O=C(CN1CCN(C/C=C/c2ccccc2)CC1)NCc1ccc(Cl)cc1	–	4.6µM	–	5.8µM	–	?
CCOc1ccc(CCNC(=O)CSc2ncn[nH]2)cc1OCC	–	–	–	–	–	–
CO[C@H]1C=CO[C@]2(C)Oc3c(C)c(O)c4c(O)c(c5c(c4c3C2=O)NC2(CCN(CC(C)C)CC2)N=5)=NC(=O)C(C)=CC=C[C@@H](C)[C@@H](O)[C@@H](C)[C@@H](O)[C@@H](C)[C@@H](OC(C)=O)[C@@H]1C	·	·	·	·	–[21 µM]	·
COc1ccc(Cl)cc1NC(=O)CSc1nnc(CN2CCOCC2)n1-c1ccc(Cl)cc1	–	21µM	–	16µM	–	–
c1ccc(CNc2ccc(N3CCOCC3)cc2)cc1	–	·	·	·	–	?
COc1cccc(N2CC(C(=O)Nc3nnc(SCCN4CCOCC4)s3)CC2=O)c1 (stereo not drawn)	–	–	–	–	–	–
Cc1ccc(OCC(=O)N/N=C\c2c(C)n(C)c3ccccc23)c([N+](=O)[O-])c1	–	18µM	?	?	–	?
